Test results reported in PubChem BioAssay AID898 (University of Pittsburgh Molecular Library Screening Center, 2007).
The whole screen tested about 140,000 compounds, of which about 220 (0.16%) were called active. Rule as the data show it: active = inhibition above about 50%; inactive = the rest. Shown is part of a subset that was picked to be rich in actives.

Each compound was assayed on YopH tyrosine phosphatase [Yersinia enterocolitica] (assay: YopH tyrosine phosphatase inhibitors, primary screen, biochemical, fluorescence Ex485/Em525 (AID 898)). Details: stronger effect = higher value, concentration not given here.

SMILES	inhibition
Cc1ccc2c(c1)C1CN(C)CCC1N2C(=O)c1ccccc1NS(=O)(=O)c1ccc(F)cc1C (configuration not stated)	-30.2% (inactive)
COc1ccc(-n2c(C)cc(C(=O)CN3C(=O)NC4(CCc5ccccc54)C3=O)c2C)cc1 (configuration not stated)	-19.6% (inactive)
O=C(c1cccs1)n1nc(NCc2ccccc2)nc1NCc1ccccc1	-28.9% (inactive)
COC(=O)Cc1ccc(NC(=S)NCc2ccccc2)cc1	-21.4% (inactive)
NC1=NN(c2cccc(C(=O)O)c2)C(=O)C1	-7.9% (inactive)
Cc1scc(C(=O)NNC(=S)NCC(C)C)c1C	-19.1% (inactive)
COc1cccc(NC(=S)NCc2ccco2)c1	-28.3% (inactive)
O=[N+]([O-])c1ccc(N2CCNCC2)cc1NCc1cccnc1	-24.3% (inactive)
CCOc1ccc(Br)cc1S(=O)(=O)Nc1cccc(S(=O)(=O)N(CC)CC)c1	-29.5% (inactive)
CCOC(=O)c1csc(NC(=O)Nc2cccc(OC)c2)n1	-29.1% (inactive)
O=C(COC(=O)c1cc2c(s1)CCCC2)NCc1ccccc1Cl	-45.2% (inactive)
CCc1ccc(C(=O)OCC(=O)Nc2cccc(S(=O)(=O)NC3=NCCCCC3)c2)cc1	-20.5% (inactive)
CN1CCN(c2ccc(NC(=O)c3ccc4c(c3)[nH]c(=O)n4Cc3ccc(F)cc3)cc2)CC1	-24.8% (inactive)
Cc1ccc(O)c(-c2cc(C(=O)Nc3c(C)n(C)n(-c4ccccc4)c3=O)[nH]n2)c1	-27% (inactive)
CC(C)OCCCNC(=O)c1cc(Sc2ccc(F)cc2)nc2ccccc12	-10.5% (inactive)
CC1=C(C)CC(C(=O)NNC(=O)c2csc3c2CCC(C(C)(C)C)C3)C(C(=O)O)C1 (configuration not stated)	-33.4% (inactive)

SMILES	inhibition
Cc1cccc(OCCNC(=S)NC(=O)c2cccnc2)c1	-28.5% (inactive)
Cc1cc(C)c(C2C3=C(Nc4c2c(C)nn4-c2ccccn2)c2ccccc2C3=O)c(C)c1 (configuration not stated)	-0.15% (inactive)
O=[N+]([O-])c1ccc(N/N=C2/CCCCC2c2ccccn2)c([N+](=O)[O-])c1 (configuration not stated)	-15.4% (inactive)
C=CCn1c(SCC(N)=O)nnc1-c1cc2c(s1)CCC(CC)C2 (configuration not stated)	-11% (inactive)
O=C(OCC1O[C@@H](OC(=O)c2cc(O)c(O)c(O)c2)[C@@H](OC(=O)c2cc(O)c(O)c(O)c2)[C@@H](OC(=O)c2cc(O)c(O)c(O)c2)[C@@H]1OC(=O)c1cc(O)c(O)c(O)c1)c1cc(O)c(O)c(O)c1 (some centres not stated)	71.9% (active)
CC(C)(C)C(=O)N1CCC[C@@]1(CO)C(=O)O	-12.8% (inactive)
COC(=O)/C=C\C(=O)Nc1cccc([N+](=O)[O-])c1	-15.7% (inactive)
Cc1ccc(-n2c(SCC(=O)Nc3ncc(Cl)cc3Cl)nc3ccccc32)cc1	8.79% (inactive)
N#C/C(=C(/O)Cc1cccc2ccccc12)c1nc2ccccc2s1	-11% (inactive)
CCCCN(C)c1ccc([N+](=O)[O-])cc1	-11% (inactive)
COC(=O)c1nc2ccccc2s1	-16.5% (inactive)
O=C(CN1CCN(c2ccccn2)CC1)N1CCc2ccccc21	-10% (inactive)
CCCN1CNC(=S)N(CCc2ccccc2)C1	-20.8% (inactive)
COc1ccc(N2C(=O)C(CC(=O)Nc3ccc(F)cc3)N(CCc3cccs3)C2=O)cc1 (configuration not stated)	-4.8% (inactive)
O=C1NC(c2ccc(-c3ccccc3[N+](=O)[O-])o2)C(C(=O)c2ccc(Cl)cc2)C(O)(C(F)(F)F)N1 (configuration not stated)	-11.1% (inactive)
CC(=O)NC1C(OCc2ccccc2)OC(COC(C)=O)C(OC(C)=O)C1OC(C)=O (configuration not stated)	-23.9% (inactive)
